target: RASGRP2; test: pooled miR-30 sensor sort-seq; sequence = guide strand; details: shRNA

| Sequence | sensor-assay potency score (higher = more potent) |
| --- | --- |
| TCAAACAACAGGGACATCTTGC | -0.201 |
| TAGGAAACCATCTCCTCCCTGC | 0.463 |
| TTTGCTGAGGATCATGAGCTGC | -0.888 |
| TACTGATCCAGAGACACCGTGA | 0.0565 |

target: RASIP1; test: as above; details: shRNA

| Sequence | sensor-assay potency score (higher = more potent) |
| --- | --- |
| TCAACTGATCGAAGTCCCCGGG | 0.0667 |
| TTAGGCTGCTCCATGAAGCCTT | -0.552 |
| TTTTCTGAGCGCTCCTTGCCTC | -0.853 |
| AAGAAGACTTGACAGAGGCTGC | 0.0487 |
| TTCCAAGTCATTGCAGAGCTGT | -0.369 |
| TGGAGCAGCAGGAAGTAGGGGC | 0.0878 |
| TTGGTCAGCCTCCTTCTCCATT | -1.48 |
| TTGGAGAAGAAGAACAAGTAGC | -0.187 |
| TTGAATAGAGAGTCTTGGTGAG | 0.37 |
| TTGACCTCGTTCCATCAGCGAG | -1.71 |
| TGAATAGAGAGTCTTGGTGAGG | -1.22 |
| TAGGTCTCAATCCTGGAGGCAT | -0.489 |

target: RASL10B; test: as above; details: shRNA

| Sequence | sensor-assay potency score (higher = more potent) |
| --- | --- |
| TTAATCAGGATAGTCTGAGATC | -1.01 |
| TAGGTTGTTGTGTCTCTGGGGG | 0.276 |
| ATGTAGGCGTGGACACTCCGGA | -0.908 |
| TAGCCGCACTTCCAGGTCTTGC | -1.97 |
| TAGACCAGGATGTAGGCGTGGA | -0.176 |
| TTCTAAATCGGTACAAAACTGA | -0.599 |
| TACAAAACTGACAGTGATCAGC | -0.715 |
| AACTCGTTGTACAAGAACTGGC | 0.0656 |
| TCGTTGTACAAGAACTGGCGCA | -0.634 |
| TCGTAGACCAGGATGTAGGCGT | 0.139 |
| TCCACGTAGCCGCACTTCCAGG | -2 |
| TTGACGTACTCAAAGCTGTCAA | 0.000852 |

target: RASSF2; test: as above; details: shRNA

| Sequence | sensor-assay potency score (higher = more potent) |
| --- | --- |
| TTCGTTGTCATCCTGCATCTGC | 0.418 |
| TTCTCCATTAGGAACACTTTGG | -1.02 |
| TTCCCGATCTTCTTCCTCCTGG | 0.559 |
| TAACTAAAATCAAAAGTCCTTG | -0.812 |
| TTTGTGTCTAAATGTTTCCATG | -1.27 |
| TTCTGTTTCTCACCACTCGTAT | -0.432 |
| TATTTATCTTGTCCACATGGGA | -0.838 |
| TACATGTGAAAGTATCAGGTAG | -0.041 |
| TATGGTTGTAGAAATGGCCGTT | 1.03 |
| TATCTTGTCCACATGGGACTAG | 0.13 |
| TCTGCTGACTTCTACATCCAGC | -0.516 |
| TTTAAGTACCGGCATCTCGAAC | -0.976 |

Reference: the OligoGym collection
